The values that follow come from PubChem BioAssay (NCATS).

Assay [1] has as its system Zika virus NS2B-NS3 protease (unlinked). Nature of the assay: Optimization of GU AMC qHTS for Zika virus inhibitors: Unlinked NS2B-NS3 protease assay (AID 1347151). Also: nearly all actives have a fitted effect of over 80% in size. Also: potency is read from the fitted curve at half-maximal effect. In short, it runs like this:
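Fluorescence read-out (340 nm ex / 450 nm em) of AMC peptide cleavage, taken immediately and after 15 min at room temperature (~20% conversion). Enzyme was the unlinked NS2B–NS3 complex at 25 nM in Tris pH 8.0 buffer.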

The subject of assay [2] is Zika virus NS2B-NS3 protease (unlinked complex). The assay can be described thus: Confirmatory screen GU AMC qHTS for Zika virus inhibitors (AID 1347153). Also: nearly all actives have a fitted effect of over 70% in size. In short, it runs like this:
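Compounds were preincubated 15 min at room temperature with 25 nM noncovalent NS2B-NS3 protease at pH 8.0; AMC substrate added at 10 microM and 15-min fluorescence gain (340/450 nm) converted to percent inhibition, fitted 4-parameter.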
A general note: qHTS replaces the single test concentration by a dilution series.

Assay [3] can be described thus: Confirmatory screen NINDS Rhodamine qHTS for Zika virus inhibitors (AID 1347161). Also: nearly all actives have a fitted effect of over 60% in size. Also: potency is read from the fitted curve at half-maximal effect. From the text:
Avindra Nath, Ph.D., National Institute of Neurological Disorders and Stroke (NINDS), Bethesda, MD
Radhakrishnan Padmanabhan, Ph.D., Georgetown University (GU), Washington D.C.
Zika Virus causes congenital defects, including microcephaly and is associated with Guillain-Barre syndrome, eningoencephalitis and myelitis in infected adult. […] Using a target-based approach, we hope to establish a screening paradigm to uncover novel, cell-active NS2B-NS3 protease (Zika Virus) specific inhibitors from NCATS' collection of small molecules using qHTS.
Four assay panel was created to identify potential Zika Virus inhibitors. Namely, (1) GU unlinked NS2B-NS3 AMC tagged protease qHTS, (2) GU unlinked NS2B-NS3 Rhodamine tagged protease qHTS, (3) NINDS linked NS2B-NS3 AMC tagged protease qHTS, (4) NINDS linked NS2B-NS3 Rhodamine tagged protease qHTS. Active compounds were re-acquired and re-screened to confirm inhibition. Inhibitors were further screened against various confirmatory and counterscreens in dose response format.
Early Translation Branch (ETB)
National Center for Advancing Translational Sciences (NCATS), Rockville, MD
National Institute of Health (NIH), Bethesda, Maryland
For the linked assay, Nath lab (NINDS) provided the purified linked NS2B-NS3 protease which is consists of hydrophilic domain of NS2B linked to the NS3 protease domain by a flexible (-[…]-) linker. Control compound aprotinin is obtained from Thermo Scientific (#78432; Waltham, Massachusetts). Rhodamine110 substrate ([N-Cbz]-Nle-Lys-Arg-Arg-Rhod110-Arg-Arg-Lys-Nle-[N-Cbz]) was purchased from either Genscript or Bachem.
1536-well Protease (Rhodamine110 Substrate) Assay:
Briefly, 3 microL of enzyme (25 nM final concentration), in assay buffer (10 mM Tris-HCl pH 8.0 with 0.01% Tween 20) were dispensed into a 1,536-well solid-bottom black plate (Greiner Bio One, Monroe, NC). Twenty-three nL of compounds (final concentration range 7.28 nM to 114 microM) or control Aprotinin (final concentration range 3.47 nM to 114 microM) were transferred via Wako Pin-tool (Wako Automation, Richmond, VA). Samples were incubated (room temperature, protected from light) for 15 minutes followed by a 1 microL Rhodamine110 substrate addition (1.5 microM final concentration). Plates were then immediately read on a ViewLux High-throughput CCD imager (PerkinElmer, Waltham, MA) equipped with FITC fluorescence optics (480(20) nm excitation, 540(25) nm emission), then incubated (room temperature, protected from light) for 15 minutes (~15% conversion). The change in fluorescence intensity over the 15-minute reaction period was normalized against no-inhibitor and no-enzyme controls and the resulting percent inhibition data were fitted to a 4-parameter Hill equation. Aprotinin was used as intraplate control.

Assay [4] relates to Zika virus NS2B-NS3 protease (linked). Nature of the assay: 384 well plate NINDS AMC confirmatory qHTS for Zika virus inhibitors (AID 1347163). Also: potency is read from the fitted curve at half-maximal effect; nearly all actives have a fitted effect of over 50% in size. The note with it: Recombinant NS2B-NS3 protease, Ac-VKTGKR-AMC fluorescence. The essentials: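 Linked NS2B-NS3 protease (final 5 nM, 30 nM or 60 nM) was preincubated with compounds (final up to 1 mM) for ~15 minutes. Ac-VKTGKR-AMC substrate (final 30 microM) then reacted for 25 minutes at room temperature in the dark. Fluorescence (ex 355/em 460 nm) was normalized to no-enzyme and no-inhibitor controls.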

Assay [5] deals with Zika virus NS2B-NS3 protease (linked construct). Nature of the assay: 384 well plate NINDS Rhodamine confirmatory qHTS for Zika virus inhibitors (AID 1347164).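 Also: fluorescence from protease cleavage of Ac-LKRR-rhodamine 110 substrate; potency is read from the fitted curve at half-maximal effect; nearly all actives have a fitted effect of over 65% in size.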 The essentials:
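Fluorescence read at ex 485 nm/em 538 nm, 25 min after adding 10 microM Ac-LKRR-Rd substrate at room temperature in the dark; signal normalized to no-enzyme and no-inhibitor controls. Enzyme final 5, 30 or 60 nM; compounds, ~15 min preincubation.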

Assay [6] has as its system Zika virus NS2B-NS3 protease. Nature of the assay: Primary screen GU AMC qHTS for Zika virus inhibitors (AID 1347154). Also: nearly all actives have a fitted effect of over 70% in size. In short, it runs like this: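 Unlinked Zika NS2B hydrophilic domain–NS3 protease complex at 25 nM in 10 mM Tris-HCl pH 8.0, 0.01% Tween 20, with an AMC peptide substrate. Fluorescence change (340/450 nm) over 15 min at room temperature, normalized to controls, fitted to 4-parameter Hill.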

For assay [7], the system named is Zika virus NS2B-NS3 protease (unlinked complex). Nature of the assay: Primary screen GU Rhodamine qHTS for Zika virus inhibitors: Unlinked NS2B-NS3 protease assay (AID 1347159). Also: nearly all actives have a fitted effect of over 60% in size. In short, it runs like this:
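Percent inhibition derives from the 15-min fluorescence change (ex 480, em 540 nm), normalized to no-enzyme and no-inhibitor wells. Reactions contained 25 nM NS2B-NS3 complex and 1.5 microM substrate in 10 mM Tris-HCl pH 8.0.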

For assay [8], the system named is Zika virus NS2B-NS3 protease (linked construct). Nature of the assay: Primary screen NINDS Rhodamine qHTS for Zika virus inhibitors (AID 1347160). Also: nearly all actives have a fitted effect of over 55% in size. In short, it runs like this: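 In 10 mM Tris-HCl pH 8.0 containing 0.01% Tween 20, linked NS2B-NS3 protease (25 nM final) is exposed to test compounds for 15 min. Cleavage of 1.5 microM Rhodamine110 substrate is tracked by fluorescence over 15 min.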

Records with an inconclusive call do not appear. Where a call stands in place of a potency, no number is given. Values without a mark were called inactive. The source made the active and inactive calls. Calls follow the shape of the dose curve; as a rule, active = well fitted curve in the direction sought with a large enough effect; inconclusive = small, poorly fitted or top-dose-only effect, or another doubt; inactive = no such curve, though single readings can be large; an effect the other way counts as inactive or inconclusive.

For `O=C(c1cc(O)c(O)c([N+](=O)[O-])c1)c1ccccc1F`, the Potency in assay [1] was 2.99 µM (active); in assay [3] it was 17.5 µM (active); in assay [4], 112 µM (active); in assay [5] it was 0.398 µM (active). Besides, the compound was called inactive in assay [2].

Take `CNc1ncnc2c1ncn2[C@@H]1O[C@H](CO)[C@@H](O)[C@H]1O`: the Potency entry in assay [1] and in assay [6] was “inactive” in each case.

As for `N[C@@H](CC(=O)O)C(=O)O`, the Potency result in assay [1] and in assay [6] was “inactive” throughout.

In the case of `COc1ccc(/C=C/c2nc(NCCCN(C)C)c3ccccc3n2)cc1`, the Potency in assay [1] was 26.7 µM (active). In addition, the result in assay [2] was inactive. Moreover, the Potency entry in assay [3] is “inactive”.

As for `O=C(CCSCc1ccco1)NNC(=O)N1Cc2ccccc2Oc2ccc(Cl)cc21`, the Potency result in assay [1] was “inactive”.

As to `CCCCCCCCCCCCCCCC(=O)OC(CC(=O)O)C[N+](C)(C)C` (configuration not stated), the Potency result in assay [1] and in assay [6] was “inactive” in each case.

Regarding `O=C(Nc1ccccc1)c1cc([N+](=O)[O-])ccc1Cl`, the Potency entry in assay [1] and in assay [6] was “inactive” in each case.

Turning to `CC(C)(C)c1ccc(S(=O)(=O)/C=C/C#N)cc1`, the Potency result in assay [1] was “inactive”.

For the compound `COCCOc1cc2ncnc(Cl)c2cc1OCCOC`, the Potency result in assay [1] is “inactive”.

On to `N[C@H](CCCP(=O)(O)O)C(=O)O`, for which the Potency entry in assay [1] and in assay [6] was “inactive” each time.

Take `Cc1ccc(O)c(N=Nc2ccccc2)n1`: the Potency result in assay [1] and in assay [6] was “inactive” in each case.

For `Cn1cc(C2=C(c3ccc(Cl)cc3Cl)C(=O)NC2=O)c2ccccc21`, the Potency result in assay [1] and in assay [6] was “inactive” each time.

Turning to `CCCC(CCC)C(=O)OC1CC2CCC(C1)[N+]2(C)C` (configuration not stated), the Potency result in assay [1] is “inactive”.

As for `O=c1[nH]c2cc([N+](=O)[O-])c([N+](=O)[O-])cc2[nH]c1=O`, the Potency entry in assay [1] and in assay [6] was “inactive” throughout.

As for `COC(=O)c1c(C)[nH]c(C)c1C(=O)c1ccccc1Cc1ccccc1`, the Potency result in assay [1] and in assay [6] was “inactive” throughout.

As to `CNC(=O)[C@H]1O[C@@H](n2cnc3c(NCc4cccc(I)c4)ncnc32)[C@H](O)[C@@H]1O`, the Potency result in assay [1] and in assay [6] was “inactive” in each case.

For the compound `Nc1nc(SCc2ccc([N+](=O)[O-])cc2)c2ncn([C@@H]3O[C@H](CO)[C@@H](O)[C@H]3O)c2n1`, the Potency result in assay [1] and in assay [6] was “inactive” in each case.

Consider `Nc1ncnc2c1ncn2[C@@H]1O[C@H](COP(=O)(O)OP(=O)(O)OP(=O)(O)OP(=O)(O)OC[C@@H]2O[C@H](n3cnc4c(N)ncnc43)[C@@H](O)[C@H]2O)[C@@H](O)[C@H]1O`, for which the Potency entry in assay [1] and in assay [6] was “inactive” in each case.

Turning to `O=C1NCc2c1c1c3ccccc3[nH]c1c1[nH]c3ccccc3c21`, the Potency in assay [1] was 23.8 µM (active).

As to `O=C(O)c1cc(=O)c2c(Cl)cc(Cl)cc2[nH]1`, the Potency result in assay [1] and in assay [6] was “inactive” in each case.

For `Oc1cc2c(cc1O)CN(C(=S)NCCc1ccc(Cl)cc1)CCC2`, the Potency in assay [1] is 23.8 µM (active). For the same compound, the outcome in assay [2] was inactive.

Take `CSc1nc(N)c2ncn([C@@H]3O[C@H](COP(=O)(O)OP(=O)(O)OP(=O)(O)O)[C@@H](O)[C@H]3O)c2n1`: the Potency result in assay [1] and in assay [6] was “inactive” throughout.

On to `O=[N+]([O-])c1ccc2c(c1)S(=O)(=O)C=C2`, for which the Potency result in assay [1] and in assay [6] was “inactive” each time.

In the case of `NS(=O)(=O)C#Cc1ccccc1`, the Potency entry in assay [1] and in assay [6] was “inactive” each time.

For the compound `COc1cccc(OC)c1OCCNCC1COc2ccccc2O1` (configuration not stated), the Potency result in assay [1] and in assay [6] was “inactive” in each case.

Turning to `Clc1ccc(N2CCN(Cc3c[nH]c4ncccc34)CC2)cc1`, the Potency entry in assay [1] and in assay [6] was “inactive” throughout.

Consider `Cc1ccc(S(=O)(=O)/C=C/C#N)cc1`, for which the Potency result in assay [1] and in assay [6] was “inactive” each time.

Regarding `CNC(=O)[C@H]1O[C@@H](n2cnc3c(NCc4ccc(N)cc4)ncnc32)[C@H](O)[C@@H]1O`, the Potency result in assay [1] is “inactive”.

For `O=C1NC(=O)/C(=C/c2ccc(-c3ccc(F)cc3O)o2)S1`, the Potency in assay [1] was 21.2 µM (active); in assay [3], 24.8 µM (active); in assay [4] it was 63.1 µM (active); in assay [5], 20 µM (active). Also, in assay [2], the call was inactive.

On to `CNCC[C@H](Oc1ccc(C(F)(F)F)cc1)c1ccccc1`, for which the Potency result in assay [1] and in assay [6] was “inactive” in each case.

For the compound `CC12C(=O)OC(=O)C1(C)C1CCC2O1` (configuration not stated), in assay [1], the Potency entry was “inactive”.

With `Brc1c(Br)c(Br)c2n[nH]nc2c1Br`, the Potency in assay [1] is 26.7 µM (active).

Consider `S=c1[nH]c(-c2ccccc2)cn1-c1ccccc1`, for which, in assay [1], the Potency is 26.7 µM (active). The compound was called inactive in assay [2].

Take `CC(N)C(=O)OC(C)(C)Cc1ccc(Cl)cc1` (configuration not stated): the Potency result in assay [1] and in assay [6] was “inactive” in each case.

For `CCC1C(=O)OCC1Cc1cncn1C` (configuration not stated), the Potency entry in assay [1] and in assay [6] was “inactive” in each case.

`CCCCN(CC)c1nc(C)nc2c1c(C)cn2-c1c(C)cc(C)cc1C`: the Potency in assay [1] was 26.7 µM (active). In addition, the result in assay [2] was inactive. Besides, the Potency entry in assay [7] and in assay [8] was “inactive” each time.

Consider `C[C@@H](CN1CCC(Cc2ccccc2)CC1)[C@@H](O)c1ccc(O)cc1`, for which the Potency entry in assay [1] and in assay [6] was “inactive” in each case.

As to `CCOC(=O)c1ccccc1O`, the Potency entry in assay [6] was “inactive”.

As to `O=C(O)[C@@H]1C[C@@H](C(=O)O)N1`, the Potency result in assay [6] was “inactive”.

As for `COC(=O)C1=C(C)NC(C)=C(C(=O)OC)C1c1cccc(NC(=O)NCCCN2CCC(c3cccc(OC)c3)CC2)c1`, the compound was called inactive in assay [2]. The Potency result in assay [7], in assay [8] and in assay [3] was “inactive” throughout.

Take `COc1ccccc1CNCCCCCCNCCCCCCCCNCCCCCCNCc1ccccc1OC`: the Potency entry in assay [1] and in assay [6] was “inactive” each time.

For `O=C(O)c1cc(=O)c2ccccc2[nH]1`, the Potency entry in assay [6] was “inactive”.

Consider `O=C(Nc1ccc2c(c1)CCN(Cc1ncn[nH]1)C2)c1ccccc1-c1ccc(C(F)(F)F)cc1`, for which the Potency result in assay [1], in assay [7] and in assay [8] was “inactive” in each case.
